# About 6,500 (11%) of roughly 59,000 compounds were called active. Not shown: some 15% with an inconclusive outcome. Cut-off read from the data, not from the text of the source: active = max dye-equivalent concentration above about 10 nM; inconclusive = mostly about 1.1 nM to 9.6 nM; inactive = weaker than that. The full list was thinned out, with actives kept by preference.
# Assay: qHTS Assay for Spectroscopic Profiling in A350 Spectral Region
# Settings: Compound autofluorescence, 340/450 nm, Alexa 350 dye-equivalents; hits give high values
# Source text: NIH Molecular Libraries Screening Centers Network [MLSCN]
# NIH Chemical Genomics Center [NCGC]
# Occasionally, the artifactual effect may originate from the compounds own spectral or other biophysical properties which generally tend to track its assay concentration. Pre-screening/profiling the library with respect to the compounds spectral properties should help one exclude false positives early on. While the most informative fluorescent profiling data set is obtained by performing a full excitation and emission scan of each well by using a monochromator-based plate reader, such an approach is practical only on a very limited scale as scanning each well requires long time. An alternative approach, applied here, is to perform plate reader scans using selected excitation and emission wavelength pairs to generate a multidimensional relational database that correlates compound concentration and the respective relative fluorescence intensity at a given wavelength set. A standard curve of Alexa 350 (A 350) present on each plate as six-point concentration series, was used to compute a normalized fluorescence response, termed dye-equivalent concentration, for each compound at each concentration.
# NCGC Assay Protocol Summary:
# 100 mM Tris buffer, pH 8.0
# The wells in columns 1 through 4 of a Kalypsys polypropylene 1536-well compound plate were filled with standard solutions of fluorophore corresponding to the spectral region of interest. Solutions of A 350 were placed in the following wells: I1, J1: 3 mM, I2, J2: 300 uM, I3, J3: 30 uM, I4, J4: zero (DMSO), K1, L1: 3 uM, K2, L2: […], K3, L3: 300 nM, K4, L4: zero (DMSO).
# Six uL of buffer were dispensed to 1536-well Greiner black plates. Compounds and dye standards (23 nL) were transferred via Kalypsys PinTool. The plates were incubated for 15 min at room temperature, and then read on ViewLux (Perkin-Elmer) High-throughput CCD imager using 340 nm and 450 nm excitation and emission filter set.
# Keywords: NIH Roadmap, MLSCN, MLI, MLSMR, qHTS, NCGC, A350, A-350, Fluorescent Profiling.
row,SMILES,max dye-equivalent concentration
1,ClC(Cl)(Cl)C(N1CCN(c2ccccc2)CC1)N1CCN(c2ccccc2)CC1,inactive
2,C=CCn1c(SCn2nnc3ccccc3c2=O)nnc1-c1ccc(Cl)cc1,inactive
3,O=C1CC2(CCCCC2)Oc2ccc(OCC(=O)N3CCOCC3)cc21,1100 nM (active)
4,COc1ccc(C(=O)CSc2nccc(=O)[nH]2)cc1,inactive
5,CCc1nc(Nc2ccc3nccnc3c2)c2oc3ccccc3c2n1,82 nM (active)
6,Nc1nnnn1/N=C/c1cccs1,inactive
7,O=C(c1cc(C(F)(F)F)cc(C(F)(F)F)c1)N1CCC2(CC1)CN(c1ccncc1)C2,inactive
8,O=S(=O)(NCc1cccnc1)c1ccc(Br)s1,inactive
9,O=C(O)[C@@H](O)Cc1ccccn1,inactive
10,c1ccc2[nH]c(NCCN3CCOCC3)nc2c1,inactive
11,O=C(CN1CCOCC1)N1CCCc2c1c(=O)oc1ccc(OCc3ccccc3)cc21,41 nM (active)
12,O=C(CSc1nnc(-c2cccnc2)n1Cc1ccco1)c1ccc(Cl)cc1,inactive
13,O=C(COc1ccc2c3c(c(=O)oc2c1)CCC3)NC1CCCCC1,82 nM (active)
14,CN(C(=O)C1CCOC1)c1nnc(-c2cccnc2)s1 (configuration not stated),inactive
15,O=C(CC1Nc2ccccc2NC1=O)Nc1ccccc1 (configuration not stated),100 nM (active)
16,Cc1cc(-n2nc(C)cc2C)n2ncc(-c3ccccc3)c2n1,inactive
17,COc1ccc(OCCCON2C(=O)c3ccccc3C2=O)cc1,inactive
18,Cn1c(=O)cc(SCC(=O)N2CCCC2)c2cc(Cl)ccc21,12 nM (active)
19,CCC(C)n1[nH]c(=O)cc1N (configuration not stated),inactive
20,CNc1cc(-c2c(C)noc2C)ncn1,inactive
21,Cc1noc(NS(=O)(=O)c2ccc(N3CC(O)=C(c4ccccc4)C3=N)cc2)c1C,inactive
22,Cn1cccc1C(=O)Nc1nccs1,inactive
23,COc1ccccc1C(=O)n1nc(-c2ccccc2)nc1N,inactive

row,SMILES,max dye-equivalent concentration
1,CC(=O)Nc1ccc(-c2cn3cccnc3n2)cc1,6300 nM (active)
2,N#Cc1ccccc1-n1c(N)c(C(=O)N2CCCC2)sc1=S,inactive
3,CCOCCCNC(=O)c1c[nH]c2cc(C)ccc2c1=O,inactive
4,CC(C)Cn1c(N)c(C(=O)NCc2cccs2)c2nc3ccccc3nc21,350 nM (active)
5,COCCOC(=O)C1=C(C)Nc2nc(C)nn2C1c1ccccc1 (configuration not stated),inactive
6,O=c1cc(-c2ccccc2)[nH]c2nc(Cl)ccc12,69 nM (active)
7,CCON=C1C(C)(C)C(C)(C)C(C)(C)C1(C)C,inactive
8,Cc1cccc(OCc2nnc(SCn3nnc4ccccc4c3=O)o2)c1,inactive
9,CC(=O)N1CSCC1C(=O)O (configuration not stated),inactive
10,CCN1C(=O)/C(=C\N2CCN(c3ccccc3)CC2)SC1=S,inactive
11,CCOC(=O)c1sc(=S)n(-c2cccc(OC)c2)c1N,inactive
12,COCCNc1ncnc2ccc(-c3ccccc3CN(C)C)cc12,inactive
13,CCOC(=O)C1CCN(C(=O)c2oc3ccc(S(=O)(=O)N4CCCCCC4)cc3c2C)CC1,inactive
14,COCCNc1ccnc(-c2cccc(NS(C)(=O)=O)c2)n1,inactive
15,CCC(=O)Nc1cccc(NC(=O)CSc2nnnn2C2CCCC2)c1,inactive
16,O=C(Nc1c(Cl)cccc1Cl)C1CCC1,inactive
17,CCc1c(C)nc2ncnn2c1N1CCC(C(=O)NCc2ccc3c(c2)OCO3)CC1,inactive
18,O=C(c1cnccn1)N1CCC[C@@]2(CCN(Cc3ccncc3)C2)C1,inactive
19,Cc1ccsc1C(=O)OCC(=O)c1cc(C)n(CC2CCCO2)c1C (configuration not stated),inactive
20,O=C(O)C1CCN(c2ncnc3ccc(-c4ccccc4C(F)(F)F)cc23)CC1,inactive
21,Cc1c(NC(=O)c2coc(=O)c(Br)c2)c(=O)n(-c2ccccc2)n1C,220 nM (active)
22,COc1ccc(Br)c2c1C[C@H](C(=O)O)CC2,inactive
23,Cn1c(SCC(=O)OC2CCCCC2)nnc1-c1ccc(S(=O)(=O)N2CCCC2)cc1,inactive

row,SMILES,max dye-equivalent concentration
1,CC(=O)N=c1ncn(CC(COC(C)=O)OC(C)=O)c2nc[nH]c12 (configuration not stated),inactive
2,COc1cccc(Cn2c(=O)c(CCc3ccccc3)nc3cnc(N(C)C)nc32)c1,31 nM (active)
3,CSc1nnc(-c2ccncc2)n1CCCN1CCCC1=O,inactive
4,Cc1cccc(N2CCN(C(=O)C3CCN(S(=O)(=O)c4cnc[nH]4)CC3)CC2)c1C,inactive
5,Cc1ccc2nc(NCCCNC(=O)c3cnccn3)c(C#N)cc2c1,220 nM (active)
6,COc1ccc(CCNC(=O)CSc2nnc(-c3cccc(F)c3)o2)cc1OC,inactive
7,O/N=C(\c1ccc2c(c1)OCCO2)C1CCCCC1,inactive
8,O=c1c(F)cn(C2CCCO2)c(=O)n1Cc1ccccc1Cl (configuration not stated),inactive
9,CCCc1nnc(NC(=O)CN2C(=O)c3ccccc3S2(=O)=O)s1,inactive
10,COc1ccc(-c2nc3cnc(Oc4ccccc4)nc3n(Cc3cccs3)c2=O)cc1,12 nM (active)
11,COc1ccccc1CNc1nc(-c2c(C)noc2C)nc2ccccc12,inactive
12,C/C(Cl)=C\Cn1c(Nc2cccc(C)c2)nc2c1c(=O)n(C)c(=O)n2C,inactive
13,CCCCCCn1c(CN2CCCC(C)C2)nc2c1c(=O)n(C)c(=O)n2C (configuration not stated),inactive
14,Cc1ccc2c(c1)c1ncnc(N3CCc4ccccc4C3)c1n2C,140 nM (active)
15,O=C(Cn1cnc2c(cnn2-c2ccccc2)c1=O)NCc1ccccc1,inactive
16,c1ccc(-c2cn3cccnc3n2)cc1,4800 nM (active)
17,COC(=O)c1c(NC(=O)CSc2nncs2)sc2c1CCCCC2,inactive
18,N#Cc1cccc(-c2ccc3ncnc(NCc4cccs4)c3c2)c1,inactive
19,c1ccc2c(Nc3ccncc3)nc(-c3ccoc3)nc2c1,inactive
20,COc1ccc(NC(=O)N2CC3(CCN(C(=O)c4cccn4C)CC3)C2)cc1,inactive
21,O=P(c1ccc2c(c1)OCCO2)(N1CCOCC1)N1CCOCC1,inactive
22,CCOc1ccccc1C(=O)NCCCn1ccnc1,inactive
23,COc1ccc(S(=O)(=O)N(CCCN2CCCC2=O)Cc2cc3c(C)ccc(C)c3[nH]c2=O)cc1,13 nM (active)

row,SMILES,max dye-equivalent concentration
1,CC(C)C1Cc2c(sc3c2c(=O)n(-c2ccccc2)c2nncn32)CO1 (configuration not stated),inactive
2,O=C(O)[C@@H](S)[C@H](S)C(=O)O,inactive
3,CC(=O)N1CCC2(CC1)CCN(c1ccncc1)CC2,inactive
4,COc1ccc(C)cc1-n1nnnc1SCC(=O)c1cc(C)n(Cc2ccco2)c1C,inactive
5,C[C@H](NC(=O)NCCc1ccccc1)C(=O)O,inactive
6,CN(CCc1ccccn1)S(=O)(=O)c1ccc2c3c(cccc13)C(=O)N2,790 nM (active)
7,Cc1cccc(-n2nc3c(c2NC(=O)c2ccc(Br)o2)CSC3)c1C,inactive
8,Cc1cc(C(=O)NCCCc2ccccc2)no1,inactive
9,CCOC(=O)c1ccc(NC(=O)CSc2ncccn2)cc1,inactive
10,COC(=O)c1sc(NC(=O)c2csc3c2CCCC3)nc1C,inactive
11,COCCn1c(CN2CCC(Cc3ccccc3)CC2)nc2c1c(=O)n(C)c(=O)n2C,inactive
12,O=C(CSC1=Nc2ccccc2C2=NC(c3ccccc3)C(=O)N12)NCC1CCCO1 (configuration not stated),590 nM (active)
13,CCOC(=O)CSc1nnc(CNC(=O)c2cccs2)n1-c1ccccc1,inactive
14,O=C(NCc1ccc(Cl)cc1)c1cc2c(nc3sccn32)s1,inactive
15,CCCc1[nH]nc2c1C(c1c(C)nn(-c3ccccc3)c1Cl)C(C#N)=C(N)O2 (configuration not stated),inactive
16,CCN(Cc1ccncc1)C(=O)[C@@H](CO)c1ccccc1,inactive
17,Cc1ccnc(N2CCN(C(=O)CSc3nc4ccccc4nc3N3CCCCC3)CC2)c1,28 nM (active)
18,CCc1ccc(-c2nnn(Cc3nn[nH]n3)n2)cc1,inactive
19,Cc1cc(C)c(C#N)c(SCc2ccc3c(c2)OCO3)n1,inactive
20,O=C(c1cccc(F)c1)N1CCC2(CC1)CCN(c1ccccc1)CC2,inactive
21,CCOC(=O)c1ccc(COC(=O)c2cc(=O)[nH]c3ccccc23)o1,40 nM (active)
22,CCC(c1nnnn1C1CCCC1)N(Cc1cccs1)Cc1cc2cccc(C)c2[nH]c1=O (configuration not stated),inactive
23,COC(=O)[C@@H]1[C@H]2C[C@H]3c4[nH]c5cc(OC)ccc5c4CCN3C[C@@H]2C[C@@H](OC(=O)c2cc(OC)c(OC)c(OC)c2)[C@@H]1OC,inactive

row,SMILES,max dye-equivalent concentration
1,O=C(Nc1ccccc1)c1cccnc1Nc1ccccc1,inactive
2,O=c1c(-c2ccc(F)cc2)nc2cnc(N3CCOCC3)nc2n1-c1ccccc1,29 nM (active)
3,C=CCn1c(=O)c2ccccc2n2c(SCC(=O)N3CCCc4ccccc43)nnc12,inactive
4,O=C(CSc1nnc(Cc2ccccc2)n1-c1ccccc1)N1CCOCC1,inactive
5,Cc1cc(=O)[nH]c(SCc2cc(Cl)ccc2OC(F)F)n1,inactive
6,COCCn1nnnc1CN1CCC(NC(=O)Nc2cccc(OC)c2)CC1,inactive
7,COc1c(C)cccc1C(=O)Nc1cc(Cl)ccc1N1CCOCC1,inactive
8,CC1(C)CC(=O)C(C2=NC(C)(C)Cc3ccccc32)=C(O)C1,inactive
9,O=C(O)[C@@H]1[C@@H](C(=O)O)[C@]23C[C@@]2(C(=O)O)[C@]2(C(=O)O)CCC3=C3CCCC312,inactive
10,Cc1cccc(C)c1NC(=O)N1CC=C(n2c(=O)[nH]c3ccccc32)CC1,inactive
11,CC1CCCCN1CC(=O)NCc1ccc2c(c1)OCO2 (configuration not stated),50 nM (active)
12,CCOc1c(N2CCCCC2)c(=O)c1=O,inactive
13,Cc1ccccc1NC(=O)Cc1nnc(SCC(=O)N2CCN(c3ccccc3)CC2)n1C,inactive
14,CCCCN(CC)CCCNC(=O)CS(=O)(=O)Cc1nc(-c2cccc(OC)c2)oc1C,inactive
15,C=CCn1c(COc2cccc3cccnc23)nnc1SCC(=O)OC,inactive
16,CCOC(=O)CCc1c(C)c2ccc(OCc3nn[nH]n3)c(C)c2oc1=O,30 nM (active)
17,CC(=O)/C(C)=N\O,inactive
18,CC(C)C(=O)N1CCN(CCN=CC2=C(O)CC(c3ccco3)CC2=O)CC1 (configuration not stated),inactive
19,C=C(C)Cn1c(SCC(=O)NCc2ccco2)nc2sc3c(c2c1=O)CCC3,inactive
20,O=C(c1cccnc1NCc1ccccc1)N1CCOCC1,inactive
